Here are results for 19 compounds from PubChem BioAssay (NCATS).

Inconclusive results are not listed. Entries that show only a call come without a potency. Calls of active or inactive are those of the source. Calls follow the shape of the dose curve; as a rule, active = well fitted cell-killing curve with a large enough effect; inconclusive = small, poorly fitted or top-dose-only effect; inactive = flat fitted curve, though single readings scatter.
Potency is read from the fitted curve at half-maximal effect.

A short description of this assay: MultiTox-Fluor Cytotoxicity Assay - LYMP1-001 - Live Cells (AID 947). The following applies: LYMP1-001 lymphoblastoid cells, live-cell protease fluorescence viability; series mostly up to 92.2 µM. The source says:
NIH Chemical Genomics Center [NCGC]
NIH Molecular Libraries Screening Centers Network [MLSCN]
National Institutes of Environmental Health Sciences [NIEHS]
National Toxicology Program [NTP]
We have developed a 1536-well cell-based assay for quantitative high throughput screening (qHTS) against a number of cell lines to determine in vitro cytotoxicity of small molecules. This particular assay uses a human lymphoblastoid cell line (LYMP1-001) purchased from Coriell Institute.
NCGC Assay Protocol Summary:
The MultiTox-Fluor Cytotoxicity Assay (Promega) is a homogeneous method to simultaneously measure the relative number of live and dead cells in culture by detecting changes in cell membrane integrity. There are two fluorogenic peptide substrates in the assay reagent. Viable cells are determined when the cell-permeant substrate (GF-AFC) enters the cell and is cleaved by protease from live cells resulting in liberated fluorophore. This live-cell protease activity restricted to viable cells is proportional to cell number. The dead cells are determined by using fluorogenic cell-impermeant peptide substrate (bis-AAF-R110) which cleaved by dead cell proteases leaking from damaged cell membrane.
Using the MultiTox-Fluor Cytotoxicity Assay, the relative number of live cells was measured in the lymphoblastoid cell line with complete culture medium following compound treatment for 16 hours. The assay was performed in opaque black Kalypsys 1536-well plates. In the screen, tetraoctylammonium bromide was used as positive control. Library compounds were measured for their ability to cause acute toxicity in the cell line, as reflected by a decrease in live cell protease activity, in a concentration-dependent manner. […] AC50 values were determined from concentration-response data modeled with the standard Hill equation.
qHTS protocol for MultiTox-Fluor Cytotoxicity assay
[Step] [Parameter] [Value] [Description]
1. Reagent; 5 uL; 2500 lymphoblastoid cells/well
2. Time; 5 hr; 37 C incubation
4. Controls; 23 nL; Tetraoctylammonium bromide 6.4pM to 92 uM
5. Time; 16 hr; 37 C incubation
6. Reagent; 5 uL; MuliTox-Fluor Assay reagent
7. Time; 60 min; Room Temperature
8. Detection; live-cell fluorescence (Ex/Em=405/510); EnVision plate reader
Keywords: cell viability, cytotoxicity, lymphoblastoid cell line, fluorescence, NTPHTS, NTPHTS_NCGC, NIEHS, EPA, DSSTox, MLSMR, MLSCN, NIH Roadmap, qHTS, NCGC
As for `CC(C)(C)c1ccc(O)c(O)c1`, the Potency entry is “inactive”. As for `c1ccc2occc2c1`, the Potency result was “inactive”. The value for `CCCC(=O)c1cc(O)c(O)cc1O` was “inactive”; that for `Oc1ccccc1` was “inactive”; that for `COc1cc(C=O)ccc1O` was “inactive”. Regarding `CC(C)(c1ccc(O)cc1)c1ccc(O)cc1`, the Potency result is “inactive”. In the case of `OCc1c[nH]c2ccccc12` it was “inactive”. Regarding `CC(C)C(C)(C)C(C)(C)C(C)(C)S`, the Potency entry was “inactive”. Take `Brc1ccccc1-c1ccccc1`: the Potency entry is “inactive”.

As for `Nc1c2ccccc2nc2ccccc12`, the Potency result was “inactive”.

On to `O=C(Oc1ccccc1)c1ccccc1O`, for which the Potency entry was “inactive”. Turning to `CC(=O)OC/C=C(C)/C=C/C=C(C)/C=C/C1=C(C)CCCC1(C)C`, the Potency entry was “inactive”. Take `CCCCC(CC)COC(=O)c1ccccc1C(=O)O` (centres undefined): the Potency entry was “inactive”. Regarding `O=C(NO)c1ccccc1`, the Potency entry is “inactive”.

Take `Cc1ccc(O)cc1`: the Potency result was “inactive”. Turning to `O=C(c1ccccc1)c1ccccc1`, the Potency entry is “inactive”.

Turning to `Cc1cc(C(C)(C)C)c(O)c(C(C)(C)C)c1`, the Potency result was “inactive”. As to `CCCCCCCCCCCCCCCC[n+]1ccccc1`, the Potency was 20 µM (active). With `C1=CC2C3C=CC(C3)C2C1` (centres undefined), the Potency result was “inactive”.
